The values that follow come from PubChem BioAssay AID720582 (The Scripps Research Institute Molecular Screening Center, 2013).

Screen size: about 370,000 compounds; about 2,300 (0.62%) were called active. This is one part of a sample in which actives are shown more often than they occur.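 The calls were made as follows: active = inhibition above a per-campaign cutoff equal to the mean of compounds falling between control-based bounds plus 3 SD (cut at about 20% in these data); inactive = the rest.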

For orientation: inhibition means the change of the read-out against control, counted positive when it falls.

For the assay, the target named is Disintegrin and metalloproteinase domain-containing protein 10 (Homo sapiens) (UniProt O14672). Put plainly: human ADAM10 inhibitors, primary screen, biochemical, QFRET, HTS (AID 720582).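 Also: 0% = DMSO wells while the 100% control is not disclosed.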 The settings on record: recombinant ADAM10, EDANS/DABCYL FRET peptide cleavage, 3 h; at 7 µM; active compounds read high.
Sequence of Disintegrin and metalloproteinase domain-containing protein 10 (Homo sapiens) (O14672 214-748 limits assumed): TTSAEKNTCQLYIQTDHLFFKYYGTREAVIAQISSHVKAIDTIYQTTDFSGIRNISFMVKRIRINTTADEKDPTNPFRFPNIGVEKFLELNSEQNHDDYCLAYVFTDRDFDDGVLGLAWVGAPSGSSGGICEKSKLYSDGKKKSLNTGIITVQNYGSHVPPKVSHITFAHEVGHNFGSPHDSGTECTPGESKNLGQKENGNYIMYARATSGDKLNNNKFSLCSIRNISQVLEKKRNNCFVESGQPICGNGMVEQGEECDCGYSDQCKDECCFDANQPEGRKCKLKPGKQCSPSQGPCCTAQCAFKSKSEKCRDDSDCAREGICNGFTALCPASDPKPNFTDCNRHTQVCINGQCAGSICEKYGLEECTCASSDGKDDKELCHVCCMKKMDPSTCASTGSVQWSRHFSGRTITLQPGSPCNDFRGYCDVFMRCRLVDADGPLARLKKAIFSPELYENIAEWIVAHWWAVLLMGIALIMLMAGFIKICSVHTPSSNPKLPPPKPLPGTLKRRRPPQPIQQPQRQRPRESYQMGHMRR
Consider `CC(C)CNc1cccc2c1S(=O)(=O)N(Cc1cn(Cc3ccc(Cl)cc3)nn1)Cc1ccccc1O2`, for which the inhibition was -29.6% (inactive). To `c1cncc(CNc2ccnc(-c3ccc4c(c3)OCO4)n2)c1` belongs -4.61% (inactive). Take `C=CCOc1ccc(/C=N/n2cncn2)cc1OC`: the inhibition was -13.5% (inactive).

Consider `CC(C)(C)OC(=O)CNC(=O)c1[nH]cnc1C(=O)N[C@@H](Cc1ccccc1)C(=O)OCc1ccccc1`, for which the inhibition is 27% (active). In the case of `CCCC(=O)Nc1ccc(C(=O)NCCCn2ccnc2)cc1` it was -4.06% (inactive); in that of `CCOc1ccccc1NC(=O)c1cc(S(=O)(=O)N2CCC3(CC2)OCCO3)ccc1F`, -1.65% (inactive). In the case of `CCOc1ccc(Oc2c(Cl)cnn(-c3ccc(C)cc3)c2=O)cc1`, the inhibition was 0.21% (inactive). On to `COc1cccc(Cn2cc(COC(=O)Nc3ccc(F)cc3)nn2)c1`, for which the inhibition was 3.55% (inactive).

As to `COc1cccc(CNC(=O)CNS(=O)(=O)c2ccc3nc(C)sc3c2)c1OC`, the inhibition was 4.07% (inactive).

With `CCOC(=O)c1csc(NC(=O)Nc2cccc(OC)c2)n1`, the inhibition is 0.5% (inactive). In the case of `Cc1ccc(S(=O)(=O)N2CCN(C(=O)COC(=O)CNC(=O)c3ccc(C(C)(C)C)cc3)CC2)c(C)c1`, the inhibition is -0.12% (inactive). Regarding `CC(C)Oc1ccc(CC(=O)NNC(=S)Nc2ccc(Br)cc2)cc1`, the inhibition is 23.5% (active). Consider `COc1cccc(CNC(=O)C2CCCN(c3nc4ccccc4o3)C2)c1OC` (stereo not given), for which the inhibition is 2.5% (inactive). Regarding `O=C1NC(Nc2nc3ccccc3s2)(C(F)(F)F)C(=O)N1C1CCCCC1` (stereo not given), the inhibition is 21% (active). For the compound `O=C(NCCc1c[nH]c2ccc(Cl)cc12)c1ccc([N+](=O)[O-])cc1`, the inhibition is -1.95% (inactive). As for `COc1ccc(-n2c(COc3ccccc3)nnc2SCC(=O)Nc2ccc3c(c2)OCO3)cc1`, the inhibition is 2.97% (inactive).

Turning to `CCCOc1ccc(F)cc1-c1cc(C(=O)NCc2ccc(F)cc2)[nH]n1`, the inhibition is 15.3% (inactive). Regarding `COc1cccc(CNC(=O)CCC2CCCN(Cc3ccc(OC(F)F)cc3)C2)c1` (stereo not given), the inhibition is -2.49% (inactive). To `Cc1ccc(CC(=O)Nc2ccc(S(=O)(=O)N3CCOCC3)cc2)cc1C` belongs 9.05% (inactive); to `COc1ccc(C(C(=O)NC2CCCCC2)N(C(=O)CCl)c2ccccc2Cl)cc1` (stereo not given), -8.69% (inactive); to `COc1ccc(NS(=O)(=O)c2ccc(C)c(C(=O)NNC(=O)c3csc(N4CCOCC4)n3)c2)cc1`, 26% (active). Take `Cc1cccc(N2C(=O)N3[C@H](c4ccc(F)cc4)[C@@H]4C(=O)N(C5CCCCC5)C(=O)[C@@H]4[C@]3(Cc3ccccc3)C2=O)c1`: the inhibition was 5.39% (inactive). Regarding `CCOC(=O)c1csc(NC(=O)C2CCCN(S(=O)(=O)c3ccc(Cl)s3)C2)n1` (stereo not given), the inhibition was 10% (inactive).

For the compound `CC(C)(C)c1ccc(S(=O)(=O)NCC2CCN(C(=O)C(=O)c3cc4ccccc4o3)CC2)cc1`, the inhibition was 24.4% (active). `CC(C)c1ccc(S(=O)(=O)N2CCN(C(C)C(=O)NC3CCCC3)CC2)cc1` (stereo not given): the inhibition is -11.6% (inactive). As to `Cc1ccc(CSc2nnc(SCC(=O)NN=Cc3cc(Br)ccc3F)s2)cc1`, the inhibition is -6.1% (inactive). In the case of `CC(C)(C)c1ccc(C(=O)Nc2cc(Cl)c(Br)cc2C(=O)O)cc1` it was 19.8% (active); in that of `COc1ccc(OCC(=O)OCC(=O)Nc2ccc(S(=O)(=O)N3CCCCC3)cc2)cc1`, -5.59% (inactive). For `CC(=O)Nc1ccc(N2C(=O)C3C4CC(=O)C(c5ccccc54)C3C2=O)cc1` (stereo not given), the inhibition is -0.65% (inactive).

As to `CCCCc1c(-c2ccc(Cl)cc2)ncn1CCc1ccccc1OC`, the inhibition was -7.93% (inactive). In the case of `COc1ccc(S(=O)(=O)N2CCN(C(C)C(=O)Nc3ccc(C(C)C)cc3)CC2)cc1` (stereo not given) it was 26.6% (active); in that of `CCN1C(=O)C(CC(=O)Nc2cc(C)ccc2C)SC1=Nc1ccc(S(N)(=O)=O)cc1` (stereo not given), 3.57% (inactive). On to `CCCCCc1c(-c2cccc(Br)c2)ncn1CCc1ccccc1OC`, for which the inhibition is -0.06% (inactive).

`COc1ccc(CN(CCN2CCOCC2)C(=O)c2ccc(C)cc2)cc1OC`: the inhibition is -9.63% (inactive). On to `S=c1[nH]nc(CSCc2ccc(Cl)cc2Cl)n1-c1ccccc1`, for which the inhibition was 15.5% (inactive).

On to `C[C@@H](NC(=O)c1nc[nH]c1C(=O)N1CCN(C(=O)OC(C)(C)C)CC1)c1ccccc1`, for which the inhibition was -5.64% (inactive).

Take `Cc1nc(CNc2ncnc3ccc(-c4ccc5c(c4)OCO5)cc23)cs1`: the inhibition was -136% (inactive). `CCOc1ccc(N(CC(=O)Nc2c(C)n(C)n(-c3ccccc3)c2=O)S(=O)(=O)c2ccc(Cl)s2)cc1`: the inhibition is 7.29% (inactive). `CC(C)(C)OC(=O)N1CCC(NC(=O)c2[nH]cnc2C(=O)N[C@@H](Cc2ccccc2)C(=O)OCc2ccccc2)CC1`: the inhibition was 26.5% (active).

As to `Nn1c(SCC(=O)Nc2cccc3ccccc23)nnc1-c1cc(-c2ccc(F)cc2)n[nH]1`, the inhibition is -0.59% (inactive). Turning to `COc1ccc(NC(=S)NCC2CCN(c3ccc(OC)cc3)C2)cc1` (stereo not given), the inhibition is 7.62% (inactive).

In the case of `Cc1cc(O)ccc1-c1cc(C(=O)NCc2cc(C(F)(F)F)cc(C(F)(F)F)c2)[nH]n1`, the inhibition was 20.5% (active).

Turning to `CCOc1ccc(/C=N/NC(=O)C(C)Sc2ccccn2)cc1OCC` (stereo not given), the inhibition was -1% (inactive). `Cc1ccccc1CS(=O)(=O)Cc1ccc(C(=O)Nc2ccc(Cl)cc2)o1`: the inhibition was -29% (inactive). In the case of `CCOc1ccc(Br)cc1S(=O)(=O)Nc1cccc(S(=O)(=O)N(CC)CC)c1` it was 0.81% (inactive); in that of `Cc1ccc(S(=O)(=O)N2CCN(C(=O)COC(=O)c3c(C)cc(C)cc3C)CC2)c(C)c1`, 23.9% (active).

For the compound `NC(c1csc(NC(=O)Nc2ccccc2Oc2ccccc2)n1)c1ccccc1Cl` (stereo not given), the inhibition was -3.13% (inactive). Regarding `N#Cc1ccccc1OC[C@@H](O)CN1CCC(C(O)(c2ccccc2)c2ccccc2)CC1`, the inhibition was -0.66% (inactive). Regarding `Cc1ccc(CC2(C)C(=O)Nc3ccc(OC(F)(F)F)cc32)cc1` (stereo not given), the inhibition is 5.38% (inactive). On to `COc1ccc(-n2c(SCC(=O)NC3CCCC3)nnc2-c2ccncc2)cc1`, for which the inhibition was -6.99% (inactive).
